Columns and labels:
[1] = test system: RAB14; parameters: species or system human, MV4-11 + K-562 + COLO205 + SK-N-BE2 + OVCAR-8; conditions: read-out: apparent Kd; compound concentrations: 100 nM and 1000 nM (sheet 'Samples'), CATDS: 3.92328124697153E-2; n = 1
[2] = test system: SMC4; parameters: species or system human, MV4-11 + K-562 + COLO205 + SK-N-BE2 + OVCAR-8; conditions: read-out: apparent Kd; compound concentrations:100 nM and 1000 nM (sheet 'Samples'); n = 1

Compound	potency estimated from few doses [1] [µM]	potency estimated from few doses [2] [µM]
COc1ccc(Nc2nccc(NCCNC(=O)Nc3cc(C)ccc3C)n2)cc1 [GSK1379899A]	2.28	–
Nc1nc(-c2ccc3c(N)n[nH]c3c2)cc(N2CCCCC2)n1 [GSK2228768A]	–	2.04

Source: PMC11062922 (Nature Chemical Biology, 2023)
